8 compounds from PubChem BioAssay (NCI) can be followed below.

Some test systems named below: NCI-H23 lung; NCI-H226 lung; NCI-H322M lung; HOP-62 NSCLC; NCI-H460 lung; NCI-H522 lung; A549/ATCC NSCLC; 786-0 renal; COLO 205 colon; DU-145 prostate; K-562 leukemia; MALME-3M melanoma; MDA-MB-231 breast; RXF 393 renal; SF-268 CNS; SF-295 CNS; SF-539 CNS; UACC-257 melanoma; M14 melanoma.
What all share (assay): NCI-60 one-dose screen, 48 h (100 = growth as untreated, 0 = no growth, -100 = all killed)
What all share (conditions): 10 µM

The structures appear in SMILES notation. About 83,000 compounds went through this panel and 20% of them were active in at least one assay; those are over-represented in the sample as a whole.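 Cells were grown in 96-well plates and exposed to the test compound at a single concentration for 48 hours; results are reported as percent growth, with values below 10 considered active.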 Values without a mark were called inactive. Calls of active or inactive are those of the source.

On to `NCC(=O)CCC(=O)O`, for which the growth in the assay with NCI-H23 lung was 93.8%; in the assay with NCI-H226 lung it was 99.2%; in the assay on NCI-H322M lung it was 107%; in the assay with HOP-62 NSCLC, 99.1%; with NCI-H460 lung, 115%; in the assay on NCI-H522 lung, 107%. Besides, the growth is 99.1% in the assay with A549/ATCC NSCLC; 103% with 786-0 renal; 116% in the assay with COLO 205 colon; 121% in the assay with DU-145 prostate; 109% in the assay on K-562 leukemia; 101% with MALME-3M melanoma. Besides, the growth was 107% in the assay with MDA-MB-231 breast; 98.3% with RXF 393 renal; 101% in the assay with SF-268 CNS; 106% in the assay with SF-295 CNS; 110% with SF-539 CNS; 105% with UACC-257 melanoma. Moreover, the growth in the assay with M14 melanoma was 113%.

Regarding `Cc1cc2nc(CO)[nH]c2cc1C`, the growth in the assay with NCI-H23 lung is 105%; in the assay with NCI-H226 lung it was 108%; with NCI-H322M lung, 113%; with HOP-62 NSCLC it was 99.4%; in the assay on NCI-H460 lung, 114%; with NCI-H522 lung it was 96.9%. For the same compound, the growth is 90.9% with A549/ATCC NSCLC; 107% with 786-0 renal; 103% with COLO 205 colon; 104% in the assay with DU-145 prostate; 111% in the assay on K-562 leukemia; 144% in the assay on MALME-3M melanoma. In addition, the growth in the assay with MDA-MB-231 breast was 109%; in the assay with RXF 393 renal it was 89.8%; in the assay on SF-268 CNS, 88.7%; with SF-295 CNS it was 121%; in the assay with SF-539 CNS, 107%; in the assay on UACC-257 melanoma, 92%. For the same compound, in the assay on M14 melanoma, the growth was 107%.

On to `COc1ccccc1NC(=O)c1cc2cc(Br)ccc2cc1O`, for which the growth in the assay on NCI-H23 lung was 4.53% (active); in the assay with NCI-H226 lung, 8.51% (active); in the assay with NCI-H322M lung, 22.6%; in the assay on HOP-62 NSCLC, 6.34% (active); with NCI-H460 lung, 2.06% (active); with NCI-H522 lung it was -24.5% (active). Further, the growth was 3.54% (active) in the assay with A549/ATCC NSCLC; 14.1% in the assay on 786-0 renal; 50.8% in the assay on COLO 205 colon; 27% with DU-145 prostate; 7.54% (active) with K-562 leukemia; -1.45% (active) in the assay with MALME-3M melanoma. In addition, the growth was 3.51% (active) in the assay with MDA-MB-231 breast; 39% in the assay on RXF 393 renal; 17.8% in the assay on SF-268 CNS; 11.3% in the assay on SF-295 CNS; 0.0916% (active) in the assay with SF-539 CNS; -21% (active) in the assay on UACC-257 melanoma. Besides, the growth in the assay with M14 melanoma is 19.6%.

Regarding `O=c1cc(-c2ccccc2)[nH]c(=S)[nH]1`, the growth in the assay with NCI-H23 lung was 101%; with NCI-H226 lung it was 103%; with NCI-H322M lung, 97.6%; in the assay on HOP-62 NSCLC, 108%; in the assay on NCI-H460 lung it was 108%; with NCI-H522 lung, 89.3%. For the same compound, the growth in the assay with A549/ATCC NSCLC is 104%; with 786-0 renal it was 97.5%; in the assay with COLO 205 colon it was 119%; in the assay with DU-145 prostate, 104%; in the assay with K-562 leukemia it was 96.2%; in the assay on MALME-3M melanoma, 83.5%. For the same compound, the growth with MDA-MB-231 breast was 103%; with RXF 393 renal it was 108%; in the assay on SF-268 CNS it was 92.1%; with SF-295 CNS, 188%; in the assay on SF-539 CNS it was 102%; in the assay on UACC-257 melanoma, 109%. Moreover, in the assay with M14 melanoma, the growth is 102%.

Take `N#C/C(=C\c1cc(O)c(O)c(O)c1)C(N)=O`: the growth in the assay on NCI-H23 lung was 102%; with NCI-H226 lung it was 108%; in the assay on NCI-H322M lung it was 110%; with HOP-62 NSCLC, 97.2%; with NCI-H460 lung it was 110%; in the assay with NCI-H522 lung, 76.5%. Further, the growth in the assay with A549/ATCC NSCLC was 105%; in the assay on 786-0 renal it was 94.6%; with COLO 205 colon, 104%; with DU-145 prostate, 93.6%; in the assay with K-562 leukemia, 71.9%; in the assay on MALME-3M melanoma, 115%. The growth with MDA-MB-231 breast was 102%; with RXF 393 renal it was 99.6%; with SF-268 CNS, 107%; in the assay on SF-295 CNS it was 87.7%; in the assay with SF-539 CNS it was 94%; in the assay on UACC-257 melanoma, 105%. The growth in the assay with M14 melanoma is 92.2%.

With `O=c1[nH]cc(Cl)cc1O`, the growth was 96.4% in the assay with NCI-H23 lung; 95.5% in the assay with NCI-H226 lung; 97.1% in the assay on NCI-H322M lung; 103% with HOP-62 NSCLC; 94.1% in the assay on NCI-H460 lung; 60.7% in the assay with NCI-H522 lung. The growth with A549/ATCC NSCLC was 75.2%; with 786-0 renal, 101%; in the assay with COLO 205 colon, 112%; in the assay on DU-145 prostate, 96.8%; in the assay on K-562 leukemia it was 48%; in the assay with MALME-3M melanoma, 91.2%. Moreover, the growth is 77.8% with MDA-MB-231 breast; 107% in the assay with RXF 393 renal; 79% in the assay with SF-268 CNS; 82.4% in the assay with SF-295 CNS; 96% in the assay on SF-539 CNS; 92.3% in the assay with UACC-257 melanoma. The growth in the assay with M14 melanoma was 86.6%.

For `COc1ccc(Oc2c(I)cc(CC(NC(C)=O)C(=O)O)cc2I)cc1` (configuration not stated), the growth in the assay with NCI-H23 lung was 61.9%; in the assay on NCI-H226 lung it was 73%; in the assay on NCI-H322M lung it was 102%; in the assay with HOP-62 NSCLC, 80.9%; in the assay with NCI-H460 lung, 104%; in the assay on NCI-H522 lung it was 103%. The growth was 87.3% in the assay on A549/ATCC NSCLC; 71.7% in the assay with 786-0 renal; 108% in the assay on COLO 205 colon; 107% with DU-145 prostate; 63.9% in the assay on K-562 leukemia; 88.4% with MALME-3M melanoma. The growth in the assay with MDA-MB-231 breast was 78.8%; in the assay with RXF 393 renal, 88.6%; in the assay with SF-268 CNS, 91.7%; with SF-295 CNS, 62.3%; with SF-539 CNS it was 111%; in the assay with UACC-257 melanoma it was 83.8%. The growth with M14 melanoma is 80.8%.

For the compound `CC1CCCC(CC(N)=O)CC1` (configuration not stated), the growth with NCI-H23 lung is 102%; with NCI-H226 lung it was 98.7%; in the assay on NCI-H322M lung it was 112%; in the assay on HOP-62 NSCLC, 94.9%; with NCI-H460 lung it was 98.8%; with NCI-H522 lung it was 88.1%. Besides, the growth in the assay on A549/ATCC NSCLC was 92.8%; in the assay on 786-0 renal, 110%; in the assay on COLO 205 colon, 107%; with DU-145 prostate, 117%; in the assay on K-562 leukemia, 94.3%; in the assay with MALME-3M melanoma it was 107%. In addition, the growth in the assay with MDA-MB-231 breast is 103%; in the assay on RXF 393 renal it was 117%; in the assay on SF-268 CNS, 104%; in the assay with SF-295 CNS it was 89.4%; with SF-539 CNS, 98.4%; in the assay on UACC-257 melanoma it was 104%. Also, in the assay on M14 melanoma, the growth is 108%.
